Among all 190,000 compounds or so, about 110 (0.058%) were called active. About 2% were inconclusive and are not listed.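 Rule for the calls: active = fluorescent GTP binding to Rab7 beads changed by at least 20 points from the 100% baseline, either direction, mostly lower; inconclusive = compound itself probably fluorescent, or too few beads counted; inactive = the rest.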 For the sample, actives were picked, then their nearest neighbours and some compounds at random.
Tested on: Rab7 GTPase wild type (dog), Bodipy-FL-GTP binding
Test: modulators of GTP binding to Rab7, primary screen, biochemical, wildtype, multiplex bead flow cytometry (AID 758);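 note: median green fluorescence of bound Bodipy-FL-GTP per Rab7 bead population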
Conditions: GST-Rab7 beads, fluorescent GTP binding, at 10 µM, actives lie on both sides, untreated = 100%, excess cold GTP = 0%

Row | SMILES | GTP binding activity (percent of control)
1 | COc1cccc(CN(C)CC(=O)Nc2ccccc2C(=O)Nc2ccccc2)c1 | 105% (inactive)
2 | COc1cc(NC(=O)COc2ccccc2Cl)ccc1NC(=O)C(C)C | 98% (inactive)
3 | COc1ccc(-c2nc(CN3CCN(c4ncccn4)CC3)c(C)o2)cc1C | 95% (inactive)
4 | Fc1cc(Br)ccc1NC(=S)Nc1cccnc1 | 104% (inactive)
5 | O=C(CN1CCCC1)N1CCN(c2ccccc2)CC1 | 99% (inactive)
6 | NC(=O)c1ccc(CN2CCC(Cc3ccccc3)CC2)cc1 | 110% (inactive)
7 | CCN(CC)S(=O)(=O)c1ccc(OC(C)C)c(N)c1 | 107% (inactive)
8 | Cc1c(C(=O)O)nnn1-c1nonc1N | 97% (inactive)
9 | Cc1ccc(C)c(Cn2nnc3c(=O)[nH]c(C(=O)Nc4ccc(F)cc4)nc32)c1 | 102% (inactive)
10 | Cc1ccc(N2C(=O)C(CC(=O)Nc3cccc(F)c3)N(CCc3ccncc3)C2=O)cc1 (configuration not stated) | 97% (inactive)
11 | CN(C)/C=C(/C(=O)c1ccccc1Cl)S(C)(=O)=O | 104% (inactive)
12 | C/C(CC(=O)Nc1cccc(C(F)(F)F)c1)=N\NC(=O)C(=O)NCC(C)C | 96% (inactive)
13 | COC(=O)C(=Nc1ccccc1)/C(C(=O)C(=O)N(C)c1ccccc1)=C(\O)c1ccc(Cl)cc1 | 96% (inactive)
14 | O=[N+]([O-])c1ccc2[nH]c3c(c2c1)CCCC3O (configuration not stated) | 103% (inactive)
15 | CCN(CC)S(=O)(=O)c1ccc(N(C)CCc2ccc(OC)c(OC)c2)nc1 | 96% (inactive)
16 | CCCNS(=O)(=O)c1ccc(CCC(=O)N2CCCC2)cc1 | 104% (inactive)
17 | COc1ccccc1N1CCN(c2ccc([N+](=O)[O-])nc2)CC1 | 104% (inactive)
18 | CN(CC(=O)Nc1ccccc1F)CC(=O)Nc1ccccc1Br | 105% (inactive)
19 | CN1CCN(CCC(=O)N/N=C/C=C2\N(C)c3ccccc3C2(C)C)CC1 | 98% (inactive)
20 | CCOC(=O)CNC(=O)CSc1ccc2nnc(-c3cccnc3)n2n1 | 96% (inactive)
21 | Cc1cccc(Oc2c([N+](=O)[O-])c(=O)n(C)c3ccccc23)c1 | 100% (inactive)

Row | SMILES | GTP binding activity (percent of control)
22 | N#Cc1c(NC(=O)C2CC(Cl)=CCC2C(=O)O)sc2c1CCCCC2 (configuration not stated) | 94% (inactive)
23 | Cc1ccc(CSc2nc3[nH]ncc3c(=O)[nH]2)cc1 | 93% (inactive)
24 | CC(=O)c1cccc(NC(=O)[C@@H](NC(N)=O)C(C)C)c1 | 96% (inactive)
25 | C/C(CCc1ccccc1)=N\NC(=O)c1ccc(CN2CCOCC2)cc1 | 103% (inactive)
26 | O=C(CN1C(=O)c2cccc3cccc1c23)Nc1ccccc1 | 98% (inactive)
27 | CN(C)C(=O)N1CCNCC1 | 106% (inactive)
28 | O=C(Nc1cccnc1)c1cccc(S(=O)(=O)N2CCCC2)c1 | 94% (inactive)
29 | COc1ccc(C(=O)NNc2cc(C)nc(NNC(=O)c3ccc(OC)cc3)n2)cc1 | 102% (inactive)
30 | S=C(NCCc1ccccc1)N1CCn2cccc2C1c1ccncc1 (configuration not stated) | 91% (inactive)
31 | CC(Nc1nc(N2CCN(CCO)CC2)nc2ccccc12)c1ccccc1 (configuration not stated) | 98% (inactive)
32 | O=C(CCNC(=O)c1ccc([N+](=O)[O-])cc1)Nc1ccccc1N1CCOCC1 | 96% (inactive)
33 | COCCCNC(=S)NNC(=O)C(O)(c1ccccc1)c1ccccc1 | 109% (inactive)
34 | CC(C)(C)NC(=O)COC(=O)c1cc(Cl)ccc1[N+](=O)[O-] | 102% (inactive)
35 | O=C(CSc1ccc([N+](=O)[O-])cn1)Nc1ccc(N2CCOCC2)cc1 | 95% (inactive)
36 | Cc1ccc(OCCCC(=O)NC(C)c2ccccc2)c(C)c1 (configuration not stated) | 97% (inactive)
37 | Cc1ccc(C2CCN(C(=S)Nc3cccc(Cl)c3)C2)cc1 (configuration not stated) | 101% (inactive)
38 | CCOc1cc(/C=C2/C(=N)N3OC(C)=CC3=NC2=O)ccc1OC | 93% (inactive)
39 | O=C(CO/N=C/c1ccccc1OC(F)F)NC1CCCC1 | 103% (inactive)
40 | CSc1nsc(SC)c1NC(=O)OC1CCCCC1 | 20% (active)
41 | O=C(O)CCCCOn1ccnc1 | 97% (inactive)
42 | Cc1ccccc1-n1nc(SCC(=O)O)sc1=S | 99% (inactive)

Row | SMILES | GTP binding activity (percent of control)
43 | CC1COc2ccccc2N1S(=O)(=O)c1ccccc1 (configuration not stated) | 95% (inactive)
44 | CC(C)CNC(=O)C(=O)NCc1ccccc1 | 93% (inactive)
45 | c1ccc2c(c1)OCCOCCOCCO2 | 99% (inactive)
46 | OCCC1CN(Cc2cnc(-c3ccccc3)s2)CCN1CCc1ccccc1 (configuration not stated) | 106% (inactive)
47 | CCOC(=O)C1(Cc2cccc(OC)c2)CCN(C(C)COC)CC1 (configuration not stated) | 104% (inactive)
48 | N#Cc1c(-c2ccc(F)cc2)nc(-c2ccccc2)[nH]c1=O | 93% (inactive)
49 | CC(OC(=O)c1ccccc1OCc1ccc(Cl)cc1)C(N)=O (configuration not stated) | 102% (inactive)
50 | O=C(N/N=C/c1ccc(OCC2COCCO2)cc1)c1ccc(Br)cc1 (configuration not stated) | 108% (inactive)
51 | O=C(NNC(=S)NCc1ccco1)C(c1ccccc1)c1ccccc1 | 105% (inactive)
52 | O=C(NCc1ccncc1)NC12CC3CC(CC(C3)C1)C2 | 104% (inactive)
53 | Cc1ccc(Nc2c(F)c(F)c(F)c(F)c2C(=O)O)c(C)c1 | 121% [activator] (active)
54 | NNC(=O)C1CC(O)CN1S(=O)(=O)c1ccc(Cl)cc1 (configuration not stated) | 96% (inactive)
55 | CCOC(=O)C1(CC2CCCCO2)CCN(Cc2nc(-c3cccs3)oc2C)CC1 (configuration not stated) | 99% (inactive)
56 | CCOC(=O)/C(C#N)=C/c1cn(CCC(=O)O)nc1-c1ccc(Br)cc1 | 102% (inactive)
57 | CC1CCN(S(=O)(=O)c2ccc(S(=O)(=O)NCc3cccnc3)cc2)CC1 | 98% (inactive)
58 | Cc1ccc(NC(=O)Cn2c(=O)n(CCC(=O)NC3CCN(Cc4ccccc4)CC3)c(=O)c3ccccc32)cc1 | 102% (inactive)
59 | CCCCCC1CCC(c2nnc(SCC(C)=O)o2)CC1 (configuration not stated) | 104% (inactive)
60 | CCOC(=O)C1(CCOc2ccccc2)CCN(C(=O)c2cncs2)CC1 | 93% (inactive)
61 | CNc1nc2c(C)cccn2c(=O)c1C=Nc1ccc(OC)cc1 | 90% (inactive)
62 | Cc1cc([N+](=O)[O-])ccc1NC(=O)c1ccc(NC(=O)C(C)C)cc1 | 98% (inactive)
